Reference: ChEMBL document CHEMBL3988442, “University of Dundee, Small-Polar-MMV Screening Library” (2021)
For part of these data: Results with a measured potency or affinity are listed apart.

Experiments:
Design in all cases: scale not given: direction of the effect not stated beside the values
[1] = target: Protein translocase subunit SecA (Escherichia coli (strain K12)) (UniProt P10408); test: Assay to Identify E. coli SecA ATPase Inhibitors; format: functional; conditions: 30 µM
[2] = target: T1, Ubiquitin-activating enzyme e1, putative (Leishmania donovani (strain BPK282A1)) (UniProt E9BSI1); test: Leishmania donovani Ubiquitin Activating Enzyme (LdE1); format: functional; conditions: 30 µM
T1 sequence (whole entry): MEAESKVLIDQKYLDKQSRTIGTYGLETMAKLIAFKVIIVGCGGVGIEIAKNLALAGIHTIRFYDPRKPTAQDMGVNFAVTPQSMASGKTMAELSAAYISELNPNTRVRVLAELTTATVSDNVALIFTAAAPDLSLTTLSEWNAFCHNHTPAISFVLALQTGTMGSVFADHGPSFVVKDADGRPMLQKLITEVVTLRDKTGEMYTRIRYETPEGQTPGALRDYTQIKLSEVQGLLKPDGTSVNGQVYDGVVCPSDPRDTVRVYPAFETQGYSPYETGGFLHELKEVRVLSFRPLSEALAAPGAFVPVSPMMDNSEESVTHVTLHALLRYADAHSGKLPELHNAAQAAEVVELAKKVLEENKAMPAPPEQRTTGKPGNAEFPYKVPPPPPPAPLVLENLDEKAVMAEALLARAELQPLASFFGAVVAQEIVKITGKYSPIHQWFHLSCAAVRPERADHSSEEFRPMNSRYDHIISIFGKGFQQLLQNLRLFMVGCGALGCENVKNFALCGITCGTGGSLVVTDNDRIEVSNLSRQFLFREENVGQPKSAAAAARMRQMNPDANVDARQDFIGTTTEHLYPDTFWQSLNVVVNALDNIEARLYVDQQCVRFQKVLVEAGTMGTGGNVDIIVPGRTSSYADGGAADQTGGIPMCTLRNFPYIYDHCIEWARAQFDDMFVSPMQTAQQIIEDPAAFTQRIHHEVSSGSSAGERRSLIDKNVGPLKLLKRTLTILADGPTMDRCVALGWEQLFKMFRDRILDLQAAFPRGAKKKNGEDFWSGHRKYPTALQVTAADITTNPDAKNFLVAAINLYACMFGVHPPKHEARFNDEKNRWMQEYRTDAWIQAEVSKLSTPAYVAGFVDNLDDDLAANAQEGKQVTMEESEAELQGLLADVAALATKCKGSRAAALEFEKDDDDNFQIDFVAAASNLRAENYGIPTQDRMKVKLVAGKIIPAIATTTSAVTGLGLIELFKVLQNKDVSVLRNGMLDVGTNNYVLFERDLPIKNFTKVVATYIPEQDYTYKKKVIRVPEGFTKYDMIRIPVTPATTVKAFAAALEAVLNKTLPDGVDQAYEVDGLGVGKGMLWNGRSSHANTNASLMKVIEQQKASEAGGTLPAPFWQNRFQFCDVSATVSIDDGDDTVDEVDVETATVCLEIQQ

[3] = target: Sialic acid-binding Ig-like lectin 9 (Homo sapiens) (UniProt Q9Y336); test: Hs-Siglec9 ALPHAscreen SOP 20170721; conditions: 10 µM
Chain of Sialic acid-binding Ig-like lectin 9 (Homo sapiens) (Q9Y336 whole entry): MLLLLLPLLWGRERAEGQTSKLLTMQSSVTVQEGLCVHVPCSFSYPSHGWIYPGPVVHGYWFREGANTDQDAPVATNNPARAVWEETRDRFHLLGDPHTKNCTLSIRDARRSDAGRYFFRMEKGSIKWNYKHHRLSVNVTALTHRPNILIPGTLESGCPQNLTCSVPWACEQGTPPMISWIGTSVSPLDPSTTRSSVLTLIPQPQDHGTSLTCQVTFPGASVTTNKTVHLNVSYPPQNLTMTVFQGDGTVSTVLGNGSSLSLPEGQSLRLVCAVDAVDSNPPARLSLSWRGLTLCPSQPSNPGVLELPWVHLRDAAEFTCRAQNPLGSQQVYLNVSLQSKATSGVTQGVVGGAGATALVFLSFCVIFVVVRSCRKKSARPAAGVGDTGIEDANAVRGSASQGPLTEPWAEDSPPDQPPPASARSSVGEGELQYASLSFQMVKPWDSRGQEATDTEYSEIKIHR

Trypanosoma cruzi = test: Trypanosoma cruzi phosphomannomutase and mannose-1-phosphate guanylyltransferase assay; format: functional; conditions: 10 µM
[4] = target: T2, Arginase-2, mitochondrial (Homo sapiens) (UniProt P78540); test: in vitro enzyme assay to detect the production of urea directly proportional to the activity of Arginase II; format: functional; conditions: 33.3 µM; further: in the data most compounds retested in dose-response had high values
T2 sequence (whole entry): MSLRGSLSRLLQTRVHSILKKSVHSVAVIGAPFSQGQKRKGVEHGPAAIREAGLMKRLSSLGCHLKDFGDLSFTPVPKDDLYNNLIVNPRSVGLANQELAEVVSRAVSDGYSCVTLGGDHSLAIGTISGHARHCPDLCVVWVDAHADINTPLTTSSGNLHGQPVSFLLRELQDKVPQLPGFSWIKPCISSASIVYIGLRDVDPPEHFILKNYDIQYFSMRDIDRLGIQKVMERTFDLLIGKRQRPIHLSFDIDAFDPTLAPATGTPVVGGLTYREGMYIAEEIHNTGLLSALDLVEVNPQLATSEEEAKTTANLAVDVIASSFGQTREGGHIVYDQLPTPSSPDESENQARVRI

[5] = target: T3, Proteasome subunit beta (Trypanosoma cruzi) (UniProt O96673); test: Trypanosoma cruzi proteasome chymotrypsin-like activity (TcProtChymo) assay.; further: in the data most compounds retested in dose-response had high values; format: functional; conditions: 9.37 µM
T3 sequence (whole entry): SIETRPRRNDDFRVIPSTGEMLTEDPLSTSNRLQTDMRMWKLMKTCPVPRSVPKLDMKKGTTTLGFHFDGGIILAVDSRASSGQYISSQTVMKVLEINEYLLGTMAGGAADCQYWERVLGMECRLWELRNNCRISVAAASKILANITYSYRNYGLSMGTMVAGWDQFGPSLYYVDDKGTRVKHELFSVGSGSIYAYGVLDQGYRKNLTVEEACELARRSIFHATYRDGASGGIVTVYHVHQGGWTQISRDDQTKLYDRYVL

Homo sapiens = species: Homo sapiens; test: To identify inhibition of the IFN signalling (Jak-Stat) pathway via expression of an eGFP reporter gene under the control of an IFN-stimulated response element (ISRE) containing MxA promoter.; format: functional; conditions: 30 µM
[6] = target: T4, Tyrosyl-tRNA synthetase, putative (Trypanosoma cruzi (strain CL Brener)) (UniProt Q4DSP6); test: Trypanosoma cruzi tyrosyl tRNA synthetase (TcYRS) _High Tyrosine SOP; format: functional; conditions: 30 µM; further: in the data most compounds retested in dose-response had high values
T4 sequence (whole entry): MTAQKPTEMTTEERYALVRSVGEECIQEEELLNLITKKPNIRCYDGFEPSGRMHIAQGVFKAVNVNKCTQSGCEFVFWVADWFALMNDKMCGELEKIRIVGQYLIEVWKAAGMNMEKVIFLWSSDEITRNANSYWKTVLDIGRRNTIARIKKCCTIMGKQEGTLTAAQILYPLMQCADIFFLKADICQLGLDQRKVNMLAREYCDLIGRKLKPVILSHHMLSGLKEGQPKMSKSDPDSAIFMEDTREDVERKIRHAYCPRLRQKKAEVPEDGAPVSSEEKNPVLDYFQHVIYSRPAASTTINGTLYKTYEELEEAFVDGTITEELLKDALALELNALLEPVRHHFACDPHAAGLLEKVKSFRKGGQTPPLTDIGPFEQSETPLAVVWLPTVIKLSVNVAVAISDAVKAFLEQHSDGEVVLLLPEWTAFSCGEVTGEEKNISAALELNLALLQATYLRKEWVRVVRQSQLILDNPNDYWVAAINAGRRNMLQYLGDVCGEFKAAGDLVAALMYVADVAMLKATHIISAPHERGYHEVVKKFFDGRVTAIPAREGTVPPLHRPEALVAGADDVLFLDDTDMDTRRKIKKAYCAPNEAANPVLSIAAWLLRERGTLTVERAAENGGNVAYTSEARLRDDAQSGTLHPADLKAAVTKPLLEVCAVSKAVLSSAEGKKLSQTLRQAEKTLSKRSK

[7] = target: T4, Tyrosyl-tRNA synthetase, putative (Trypanosoma cruzi (strain CL Brener)); test: Trypanosoma cruzi tyrosyl tRNA synthetase (TcYRS) SOP; format: functional; conditions: 30 µM
[8] = target: Chromo domain-containing protein 1 (Saccharomyces cerevisiae (strain ATCC 204508 / S288c) (Baker's yeast)) (UniProt P32657); test: ScCHD-1 Enzyme Inhibition Assay; format: functional; conditions: 30 µM; further: in the data most compounds retested in dose-response had high values
Chain of Chromo domain-containing protein 1 (Saccharomyces cerevisiae (strain ATCC 204508 / S288c) (Baker's yeast)) (P32657 whole entry, the tested form may be a part): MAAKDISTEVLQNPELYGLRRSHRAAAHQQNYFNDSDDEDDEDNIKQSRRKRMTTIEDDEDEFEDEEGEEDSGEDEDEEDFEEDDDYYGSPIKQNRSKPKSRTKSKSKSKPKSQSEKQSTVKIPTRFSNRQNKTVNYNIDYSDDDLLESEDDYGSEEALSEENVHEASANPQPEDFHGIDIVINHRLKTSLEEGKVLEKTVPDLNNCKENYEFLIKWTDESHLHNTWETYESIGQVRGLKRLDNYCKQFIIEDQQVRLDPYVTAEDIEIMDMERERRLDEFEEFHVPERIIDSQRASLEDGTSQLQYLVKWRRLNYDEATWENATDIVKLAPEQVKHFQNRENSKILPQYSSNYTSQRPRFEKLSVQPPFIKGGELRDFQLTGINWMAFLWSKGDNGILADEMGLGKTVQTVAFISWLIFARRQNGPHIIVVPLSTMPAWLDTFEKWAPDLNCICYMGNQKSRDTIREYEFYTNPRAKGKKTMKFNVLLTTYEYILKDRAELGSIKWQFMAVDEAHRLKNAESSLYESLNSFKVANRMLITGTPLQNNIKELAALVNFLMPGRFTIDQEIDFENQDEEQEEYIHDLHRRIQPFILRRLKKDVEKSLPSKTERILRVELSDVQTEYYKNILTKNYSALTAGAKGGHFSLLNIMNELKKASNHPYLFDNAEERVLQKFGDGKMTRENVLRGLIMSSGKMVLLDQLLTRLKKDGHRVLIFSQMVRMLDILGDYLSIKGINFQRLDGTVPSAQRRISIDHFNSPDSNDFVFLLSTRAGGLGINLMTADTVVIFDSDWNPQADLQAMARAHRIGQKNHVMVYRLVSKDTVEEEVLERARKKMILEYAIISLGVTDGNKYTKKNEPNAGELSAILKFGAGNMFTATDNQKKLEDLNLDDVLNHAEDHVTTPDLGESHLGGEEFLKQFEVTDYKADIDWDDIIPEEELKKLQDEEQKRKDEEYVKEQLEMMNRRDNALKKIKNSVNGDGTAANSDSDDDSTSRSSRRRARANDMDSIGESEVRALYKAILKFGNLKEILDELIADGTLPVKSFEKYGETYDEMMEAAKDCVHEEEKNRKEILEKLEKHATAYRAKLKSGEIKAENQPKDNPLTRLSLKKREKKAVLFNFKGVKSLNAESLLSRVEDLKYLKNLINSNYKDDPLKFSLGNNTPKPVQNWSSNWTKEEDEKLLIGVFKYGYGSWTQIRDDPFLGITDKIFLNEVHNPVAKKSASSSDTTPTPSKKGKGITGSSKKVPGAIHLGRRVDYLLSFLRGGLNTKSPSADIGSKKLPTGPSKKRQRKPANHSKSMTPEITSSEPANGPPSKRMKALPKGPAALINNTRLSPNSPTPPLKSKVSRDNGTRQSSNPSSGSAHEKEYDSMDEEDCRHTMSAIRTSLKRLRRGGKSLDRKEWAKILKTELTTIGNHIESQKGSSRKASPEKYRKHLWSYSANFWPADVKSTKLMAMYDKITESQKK

Chain of Protein translocase subunit SecA (Escherichia coli (strain K12)) (P10408 whole entry): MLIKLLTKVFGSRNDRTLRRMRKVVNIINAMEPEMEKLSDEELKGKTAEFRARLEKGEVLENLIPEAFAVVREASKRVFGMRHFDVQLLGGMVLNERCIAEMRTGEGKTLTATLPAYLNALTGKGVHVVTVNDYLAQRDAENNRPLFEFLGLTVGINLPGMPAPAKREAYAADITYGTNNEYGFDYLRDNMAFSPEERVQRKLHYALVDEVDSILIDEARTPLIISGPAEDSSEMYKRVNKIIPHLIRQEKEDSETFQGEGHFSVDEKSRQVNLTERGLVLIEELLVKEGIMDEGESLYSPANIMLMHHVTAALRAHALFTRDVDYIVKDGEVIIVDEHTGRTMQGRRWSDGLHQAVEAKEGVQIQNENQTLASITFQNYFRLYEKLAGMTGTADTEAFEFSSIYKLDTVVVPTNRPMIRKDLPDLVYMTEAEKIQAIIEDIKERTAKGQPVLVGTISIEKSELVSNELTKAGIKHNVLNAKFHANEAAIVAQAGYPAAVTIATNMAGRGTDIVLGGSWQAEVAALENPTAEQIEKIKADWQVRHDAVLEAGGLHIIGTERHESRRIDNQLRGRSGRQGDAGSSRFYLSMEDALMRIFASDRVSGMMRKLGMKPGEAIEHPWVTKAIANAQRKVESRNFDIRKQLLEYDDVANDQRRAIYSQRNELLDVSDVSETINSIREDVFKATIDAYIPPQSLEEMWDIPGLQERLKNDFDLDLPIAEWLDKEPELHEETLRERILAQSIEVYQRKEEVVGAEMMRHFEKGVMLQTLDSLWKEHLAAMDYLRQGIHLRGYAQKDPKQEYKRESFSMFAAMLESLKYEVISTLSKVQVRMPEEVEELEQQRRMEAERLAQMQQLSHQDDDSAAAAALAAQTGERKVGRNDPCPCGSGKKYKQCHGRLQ

Structure (SMILES) | Percent Effect [1] [%] | Percent Effect [2] [%] | Percent Effect [3] [%] | Percent Effect (Trypanosoma cruzi) [%] | Percent Effect [4] [%] | Percent Effect [5] [%] | Percent Effect (Homo sapiens) [%] | Percent Effect [6] [%] | Percent Effect [7] [%] | Percent Effect [8] [%]
CCc1c(C)nn(CCNC(=O)C2CCCN(C(=O)N(C)C)C2)c1C (stereo not given) | -6.94 | 5.41 | 6.18 | 2.04 | 6.64 | 7.36 | 10.5 | 5.85 | 14.6 | 41.1
Cn1nc2c(cc1=O)CN(Cc1nnc(C3CC3)o1)CC2 | -3.12 | 51.3 | -13.6 | -6.29 | 0.41 | 6.91 | 36.5 | -11 | -6.02 | -6.1
O=C(CSC1CCc2ccccc2NC1=O)NCCO (stereo not given) | -0.348 | 13.5 | 0.884 | 1.84 | -3.15 | 15.6 | 25.1 | 5.85 | 14.6 | -1.22
COC[C@@]12CC[C@@H](N3CCOCC3)C[C@H]1CCN(c1ncccn1)C2 | -6.56 | 13.5 | 17.1 | 6.5 | 19.9 | 14.7 | 0.0489 | 4.79 | 12.2 | 88.3
CC(C)N1CCN(C(=O)Nc2cnn(CC(N)=O)c2)CC1 | -3.33 | 17.9 | -17.7 | 9.67 | 0 | 11.7 | 5.26 | -3.35 | 22.9 | -6.52
Cc1ccc(-c2nnc(CNCCn3cc(C)cn3)o2)cc1 | 0.127 | 7.79 | 7.81 | -0.56 | 1.02 | 6.67 | -6.58 | 4.9 | 11.8 | -4.71
O=C1CC(c2ccsc2)c2sc(C(=O)O)c(-c3ccccc3)c2N1 (stereo not given) | -4.21 | 8.11 | 8.19 | 5.92 | 21.3 | 21.9 | 11.7 | 4.79 | 12.2 | 33.2
c1ccc(-n2ncc(CN3CCCC3Cn3cccn3)n2)cc1 (stereo not given) | -6.8 | -13 | 24.4 | -2.61 | -0.205 | 5.44 | 1.65 | -1.96 | -2.35 | 3.05
CC(C)c1cc(C(=O)NCCN2CCCS2(=O)=O)n[nH]1 | -3.62 | 15.4 | 0.501 | 0.469 | 4.92 | 18 | -1.8 | -4.31 | 18.1 | -2.98
O=C(c1ccc(C(F)(F)F)nc1)N1CCCC(n2cncn2)C1 (stereo not given) | 1.26 | -5.13 | -2.26 | 5.92 | 5.33 | 3.33 | -13.8 | -3.35 | 1.21 | -3.39
Cc1nc(COc2ccc(CNCC3CN(C)CCO3)cc2)cs1 (stereo not given) | -3.51 | 2.6 | 0.562 | -3.73 | 3.07 | 3.16 | 18.8 | -0.98 | -2.35 | -1.69
Cc1cnn(CC2CCCCN2Cc2cc(C)on2)c1 (stereo not given) | -1.2 | 10.3 | 3.02 | -0.282 | -0.82 | 1.45 | 8.23 | 1.44 | 10.8 | -2.89
CN(C)c1cc(CNC(=O)Nc2ccc(S(C)(=O)=O)nc2)ccn1 | -1.24 | 10.3 | -5.84 | 0.845 | 1.64 | 10.3 | -0.626 | 6.22 | 25.3 | -2.59
Cc1ccc(OCC(=O)NS(=O)(=O)c2c(C)noc2C)cc1C | -7.75 | -5.13 | -10.8 | -1.41 | 0.41 | 0.0853 | 17.7 | -5.26 | -6.02 | -0.0938
COCc1ncc(CN2CCC(Oc3ccccc3OC)CC2)cn1 | -4.09 | 2.7 | 1.93 | -3.59 | 3.85 | 9.59 | 1.55 | 5.85 | 14.6 | -3.8
O=C(NCCc1ccccc1)C1CCCN(c2ccc3nncn3n2)C1 (stereo not given) | -3.44 | 2.7 | -1.4 | -8.05 | 1.75 | 17.6 | -5.46 | 5.85 | 7.32 | -3.81
Cc1ccc(NC(=O)N2C[C@H]3CC[C@@H]2CN(Cc2cscn2)C3)cc1 | -8.89 | 2.7 | 16.7 | 2.42 | 5.25 | 4.45 | 0.0605 | 6.92 | 12.2 | 0.126
CCc1nccn1C1CCCN(C(=O)c2csc(NC(C)=O)n2)C1 (stereo not given) | -3.11 | 15.6 | 14.2 | -2.98 | 0.205 | 8.95 | -1.12 | 4.9 | 11.8 | -7.02
Cc1nc(CN2CCN(Cc3ccoc3)Cc3cccnc32)cs1 | -1.42 | -1.3 | -2.07 | -2.82 | -4.45 | 12.3 | 10.4 | 1.58 | -5.13 | 1.4
CCCOCCCNc1nccc(-c2cn(C)nc2C)n1 | -7.46 | 0 | 9.13 | 12.5 | -3.85 | 13.7 | 36.5 | 5.85 | 17.1 | -2.61
COCCc1noc(CN2CCCC2c2c(C)nn(C)c2C)n1 (stereo not given) | -3.14 | 0 | 5.73 | 5.22 | -0.887 | 3.14 | -16.4 | 1.58 | 2.56 | -6.66
CN(C)[C@@H]1CN(Cc2ccoc2)C[C@@H]2CCCO[C@@H]21 | 0.454 | -11.7 | 0.192 | -1.46 | -1.62 | 5.74 | -2.15 | 0.526 | -2.56 | -1.39
Cc1ccc(-c2nc(CCNC(=O)CCN3CCOC3=O)co2)cc1 | -3.11 | 5.33 | 5.5 | -0.602 | 8.87 | 7.72 | 33.2 | 6.84 | 5.13 | -8.83
CC(C)NC(=O)N1CCC2(C1)CN(c1ccsc1)C(=O)CN2C (stereo not given) | -2.47 | 9.09 | -13.1 | -3.41 | 5.26 | 20.6 | -8.36 | 6.84 | 10.3 | 10.4
CN1CCN(C[C@@H]2CN(C(=O)c3ccccc3C#N)C[C@@H]2CO)CC1 | -3.4 | 10.8 | 10.3 | 7.86 | 0.35 | 3.42 | 7.14 | 4.79 | 9.76 | 0.408
CS(=O)(=O)Cc1cccc(C(=O)N2CCCC(n3cccn3)C2)c1 (stereo not given) | -3.02 | 2.56 | -5.84 | -5.92 | -1.23 | 4.69 | 24.6 | 2.39 | 1.21 | -5.08
c1csc(-c2nc(CNC3CCc4ncnn4C3)cs2)c1 (stereo not given) | -3.1 | 10.3 | 2.55 | 0.469 | 2.05 | 7.93 | 0.908 | 6.22 | 18.1 | 1.57
